Most compounds without a hit are left out; they make up all but 4.6% or so of the library.
tim10-1 inh = growth inhibitors of tim10-1 mutant yeast | S. cerevisiae tim10-1 ts strain growth, BacTiter-Glo, 24 h | inhibition, % at 20 µM | hit rate 2.2% among 330,000 | AID 463190;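 active = inhibition of at least 40%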;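 also: mutant grown at 25 °C; 0% = DMSO wells with yeast and 100% = wells holding no yeast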
TIM10 inh = TIM10 yeast growth inhibition; hit rate 1.4% among 330,000; inhibition, % at 10 µM; AID 463195; S. cerevisiae TIM10 strain growth, BacTiter-Glo luminescence, 24 h;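 active = inhibition of 40% or more at the single tested concentration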;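 also: wild-type TIM10 isogenic control strain grown at permissive 25 °C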
NALP3 yeast inh = inhibitors of NALP3 inflammasome in yeast; Yeast reconstituted NLRP3/ASC/caspase-1, beta-gal luminescence, 24 h; inhibition, % at 10 µM; hit rate 0.39% among 330,000;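 active = inhibition of 50% or more; inactive = inhibition below 50%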;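 also: plate controls were induced DMSO wells for no effect and uninduced yeast grown without galactose for full effect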
tim23-1 inh = inhibits growth of tim23-1 mutant yeast. AID 463212. hit rate 1.3% among 330,000. S. cerevisiae tim23-1 growth, BacTiter-Glo luminescence, 24 h. inhibition, % at 20 µM;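 active = growth inhibition of the mutant yeast at or above 50%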;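 also: temperature-sensitive mutant grown at 25 °C; plate controls were DMSO-treated mutant yeast for no effect and medium wells lacking yeast for full effect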
SKKanGAS inh = blocks kanamycin growth of S. pyogenes SKKanGAS strain; BacTiter-Glo, 6 h; inhibition, % at 7.5 µM; hit rate 1.3% among 300,000; AID 1662;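 active = mean replicate score, as percent of positive control median, at least 50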;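 also: strain carries kanamycin resistance gene driven by streptokinase promoter and grows in 40 µg/ml kanamycin; loss of luminescence reflects streptokinase promoter inhibition or plain growth inhibition; 0% = median of DMSO wells and 100% = positive control at its reference dose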
tim10-1 confirm = tim10-1 yeast growth inhibition, confirmed; S. cerevisiae tim10-1 ts strain growth, BacTiter-Glo, 24 h; hit rate 56% among 7,400; inhibition, % at 20 µM; shares compounds with tim10-1 inh; AID 463213;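 active = inhibition of yeast growth at or above a set limit in either of two repeat tests at 20 µM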;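 also: tim10-1 mutant grown at permissive 25 °C to find synthetic lethal compounds; 0% = DMSO yeast wells and 100% = medium wells without yeast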
* hit, by the source's call; · = no result shown.

SMILES	tim10-1 inh	TIM10 inh	NALP3 yeast inh	tim23-1 inh	SKKanGAS inh	tim10-1 confirm
Cc1[nH]c(C(=O)O)c(C#N)c1C(=O)c1ccccc1	8.2	6.2	4.1	4.8	0.1	·
CN1/C(=C\C(=O)COC(=O)c2nccnc2N)C(C)(C)c2ccccc21	12.6	0.7	22.1	15.7	2.7	·
COc1ccc(-c2cc(-c3ccccc3)c(C#N)c(S(C)=O)n2)cc1 (configuration not stated)	45.1*	24.5	1.8	34.1	-7.0	29.6*
CCOC(=O)c1[nH]c(C)c(C(=O)OCC(=O)N(Cc2ccccc2)C(C)C)c1C	12.6	9.9	15.3	32.5	·	·
CCOc1ccc2nc(N3C(=O)C(O)=C(C(=O)c4ccco4)C3c3ccco3)sc2c1 (configuration not stated)	10.9	11.0	15.0	33.4	·	·
CC1=CC(=O)C=C(C)C1=NOC(=O)/C=C\c1ccccc1	45.6*	37.1	-16.5	32.4	-10.1	32.1*
CCOc1ccc(NC(=O)Cc2ccc(S(=O)(=O)N3CCCCC3)cc2)cc1OCC	-1.8	-2.0	2.0	9.3	·	·
Cc1ccc2c(c1)c1c(n2CC(O)Cn2nc(C)c(Br)c2C)CCCC1 (configuration not stated)	42.9*	7.0	-3.8	22.9	31.4	10.9
N/C(=N\OC(=O)COc1ccc(Cl)cc1Cl)c1cccnc1	20.1	23.6	24.5	19.4	-8.3	·
CC(C)Oc1ccc(C(CC(=O)NCc2ccco2)c2ccccc2)cc1 (configuration not stated)	40.1*	18.8	1.5	20.0	1.0	11.4
CC1CCCC(C)N1/N=C/C=C/c1ccccc1[N+](=O)[O-] (configuration not stated)	41.4*	8.7	-4.0	19.1	-11.6	12.8
FC(F)(F)c1cccc(N2CCN(c3nnnn3-c3ccccc3)CC2)c1	42.8*	13.2	9.9	26.2	0.3	14.5
O=C(Nc1ccc(OCC(F)(F)C(F)F)c(C(F)(F)F)c1)c1ccccc1	25.8	28.2	14.2	12.1	8.9	·
Cc1ccc(-n2nc(-c3ccco3)cc2C(=O)O)cc1	6.3	8.1	7.0	-3.8	-2.6	·
Cc1nc(-c2ccc(F)cc2)c(CC(=O)N(C)CC(=O)Nc2ccc(Br)cc2C)s1	19.5	1.7	3.2	17.9	-3.8	·
Cc1cccc(NC(=S)NNC(=O)c2ccc3c(c2)OCO3)c1	16.5	7.9	4.9	23.0	5.0	·
COc1ccc(N2C(=O)CC(Sc3nnc(-c4ccccc4)o3)C2=O)cc1 (configuration not stated)	53.4*	38.7	17.9	40.6	-11.7	54.9*
CCOc1ccc(-c2nnc(NC(=O)C3CCCC3)o2)cc1	-11.9	-3.6	37.1	8.8	3.8	·
Cc1ccc(/C=c2/sc3nnc(-c4ccccc4Cl)n3c2=O)o1	45.1*	32.9	12.2	42.4	-2.0	38.0*
O=C(CSc1nc(-c2ccccc2)cs1)N1CCN(C(=O)c2ccco2)CC1	43.7*	14.8	1.7	18.8	-3.7	25.6
CCOC(=O)c1c(-c2ccc(C)o2)csc1NC(=O)COC(=O)c1cccs1	41.8*	21.0	19.7	41.8	6.4	30.0
Oc1cccc(NC(=S)Nc2ccc(SC(F)F)cc2)c1	37.4	18.1	-3.7	6.2	11.4	·
CCOC(=O)c1c(CSc2ccccc2)n(C)c2ccc(O)c(CN3CCOCC3)c12	43.7*	20.5	18.5	39.3	4.7	16.4
OCC1(Cc2ccccc2)CCN(Cc2cnc(-c3ccc(Cl)cc3)nc2)CC1	47.3*	34.9	16.4	20.4	-8.4	18.7
COc1cccc(Oc2c(C)oc3c(CN4CCCC4)c(O)ccc3c2=O)c1	-14.5	2.7	-9.8	14.9	-8.9	·
SMILES	tim10-1 inh	TIM10 inh	NALP3 yeast inh	tim23-1 inh	SKKanGAS inh	tim10-1 confirm
O=S(=O)(c1cc(Cl)ccc1Br)N1CCCCC1	43.0*	-1.9	-27.4	30.6	-0.7	31.6*
O=C(/C=C/c1cccc([N+](=O)[O-])c1)NCCSCc1ccc(Cl)cc1Cl	42.0*	29.7	15.2	37.4	-15.3	35.4*
Cc1cc(=O)oc2cc(OCc3ccc(C(=O)N4CCN(c5ccc([N+](=O)[O-])cc5)CC4)cc3)ccc12	·	·	·	·	21.8	·
O=C(NCCN1CCCC1)c1ccc(Cl)cc1Cl	6.9	0.3	8.5	5.1	-0.9	·
CCOC(=O)CC1CCCCN1Cc1cn[nH]c1-c1ccc(F)cc1F (configuration not stated)	-5.1	-8.6	-10.3	17.4	-2.2	·
CC(=O)c1cccc(NC(=O)c2cc(Cl)sc2Cl)c1	42.5*	23.1	-9.2	25.4	-4.0	19.8
Cc1ccc(C)c(NC(=S)NNC(=O)c2csc(C(C)C)c2)c1	40.2*	21.6	9.9	17.2	-11.3	34.1*
COc1ccccc1C(=O)Nc1ccc(S(=O)(=O)N2CCCCC2)cc1	48.0*	25.7	8.3	12.6	-1.9	39.8*
CCOC(=O)COc1ccc(/C=C2\NC(=S)N(CC)C2=O)cc1	40.0	18.4	2.3	27.2	-11.3	25.4
CN1CCN(CCCNC(=O)c2ccc(/C=C3\Oc4ccccc4N(Cc4ccccc4F)C3=O)cc2)CC1	42.1*	12.4	12.2	32.2	4.1	9.7
COc1ccc(O)c(CN2CCC(n3nccc3NC(=O)c3ccccc3Cl)CC2)c1	-12.0	-0.9	20.9	1.6	1.0	·
O=C(/C=C(/c1ccc(Cl)cc1)n1cncn1)c1ccccc1	43.4*	18.8	-2.3	36.4	-3.3	31.0*
COc1ccc(C2CC(c3cccs3)=NN2C(=O)CSC2=NN3CCCC(=O)N=C3S2)cc1 (configuration not stated)	41.4*	23.8	2.8	42.6	10.8	22.9
N/C(=N\OC(=O)c1ccccc1)c1cccnc1	13.6	-2.9	-3.7	8.1	-1.0	·
Cc1cccc(Nc2ccncc2S(N)(=O)=O)c1	26.7	11.5	7.3	16.9	-5.8	·
CCN(CC1COc2ccccc2O1)C(=S)Nc1ccc(F)cc1 (configuration not stated)	45.2*	31.8	26.7	47.5	3.7	30.0
Cc1cc(C)c(-n2nnnc2SCC(=O)c2cc3ccccc3o2)c(C)c1	10.2	17.1	14.3	2.3	2.6	·
CCOc1cc(C(=O)NC(=S)Nc2cccnc2)cc(OCC)c1OCC	43.2*	20.0	5.8	24.2	-12.4	17.6
CC1CC(C)CN(S(=O)(=O)c2ccc(C(=O)Nc3nnc(C4CC4)o3)cc2)C1 (configuration not stated)	46.6*	26.7	15.5	44.7	67.8*	9.6
Cc1ccc(-c2cnc(C3CC3)o2)cc1S(=O)(=O)Nc1ccccc1	41.2*	14.8	-1.7	39.4	2.3	3.9
COC(=S)Nc1cccc(C(F)(F)F)c1	6.1	9.1	-1.2	0.0	18.7	·
